# Experimental data taken from PubChem BioAssay (NCATS).
# Inconclusive results are not listed. Unmarked numbers belong to inactive results. Calls of active or inactive are those of the source. The call rests on the fitted dose curve; tested in HEK293 reporter line.
# Experiment: qHTS for Inhibitors of the Functional Ribonucleoprotein Complex (vRNP) of Lassa (LASV) Arenavirus: Viability assay - alamar blue signal for LASV Primary Screen (AID 1347083); further: nearly all actives have a fitted effect of over 80% in size
# Details: cell viability, alamar blue fluorescence (LASV minigenome counter-screen); series mostly up to 57.5 µM; activity change, negative = reduced viability: at the top concentration
# On the % scale 0 is the no-effect control and ±100 the full control effect; potency means the concentration at half of the fitted maximal effect.
SMILES,Potency,"activity change, negative = reduced viability"
COc1ccc(CCC(=O)c2c(O)cc(O[C@@H]3O[C@H](CO)[C@@H](O)[C@H](O)[C@@H]3O[C@@H]3O[C@@H](C)[C@H](O)[C@@H](O)[C@@H]3O)cc2O)cc1O,5.44 µM (active),–
CCNC(=O)c1cc2c(-c3cc(OCCN4CCCC4)c(Cl)cc3Cl)nc(N)nc2s1,4.32 µM (active),–
COCCCCC(=NOCCN)c1ccc(C(F)(F)F)cc1,1.93 µM (active),–
COc1ccc(-c2cc3c(C)nc(N)nc3n(C3CCC(OCCO)CC3)c2=O)cn1 (stereo not given),0.0544 µM (active),–
C=C1C2[C@H](OC(C)=O)[C@@H]3CC(=O)[C@]4(C)OC[C@@]3(C)[C@@]4(O)[C@@H](OC(C)=O)[C@H](OC(C)=O)[C@@]2(COC(=O)c2ccccc2)[C@@H](OC(C)=O)C[C@@H]1O (stereo not given in full),–,-34.3%
COc1cc(Cl)cn2c(-c3cccc(NC4CNC4)n3)cnc12,21.7 µM (active),–
COc1cc2c(cc1OC)CN(CCc1ccc(NC(=O)c3cc(OC)c(OC)cc3NC(=O)c3cnc4ccccc4c3)cc1)CC2,19.3 µM (active),–
C=CCNc1c(O)cc2c(O)c1C[C@@H](C)C[C@H](OC)[C@@H](O)[C@@H](C)C=C(C)[C@H](OC(N)=O)[C@@H](OC)C=CC=C(C)C(=O)N2,4.85 µM (active),–
Cc1cc(OCCCS(C)(=O)=O)cc(C)c1-c1cccc(COc2ccc3c(c2)OC[C@H]3CC(=O)O)c1,–,-20.8%
C[C@]12C=CC(=O)C=C1CC[C@@H]1[C@@H]2CC[C@]2(C)C(=O)CC[C@@H]12,–,-16.1%
CCCCCCCCCCCCCCCC(N)=O,–,2.57% [at 5.82 µM]
O=C(CCCCCCNC(=O)c1cnc(N(c2ccccc2)c2ccccc2)nc1)NO,30.6 µM (active),–
CC(=O)/C=C/C1C(C)=CCC(C)C1(C)C (stereo not given),–,-0.864% [at 115 µM]
COc1cc(C(=O)O[C@@H]2CC(C)=CC[C@@]3(C)CC[C@](O)(C(C)C)[C@H]23)ccc1O,–,-12.3%
CC(C)(C)Cn1c(N)nc2ccc(-c3[nH]c(C(C)(C)C)nc3-c3ccc(F)cc3)nc21,–,-92.9%
CC(=O)O[C@@H]1/C=C/[C@](C)(O)C[C@@H](C)C/C=C/[C@H]2[C@H](O)C(C)=C(C)[C@H]3[C@H](Cc4ccccc4)NC(=O)[C@@]123,2 µM (active),–
NC(=O)c1cccc2cn(-c3ccc([C@@H]4CCCNC4)cc3)nc12,10.9 µM (active),–
CC(C)(N)c1ccc(-c2nc3ccccc3nc2-c2ccccc2)cc1,19.3 µM (active),–
Nc1ncnc2c1ncn2[C@@H]1O[C@H](CO)C[C@@H]1O,–,13%
CCCCCC[C@@H](O)C/C=C\CCCCCCCC(=O)O,–,0.559% [at 115 µM]

SMILES,Potency,"activity change, negative = reduced viability"
C=C(C)[C@@]12OC3(c4ccccc4)O[C@@H]1[C@@H]1[C@@H]4O[C@]4(CO)[C@@H](O)[C@]4(O)C(=O)C(C)=C[C@H]4[C@@]1(O3)[C@H](C)[C@H]2OC(=O)/C=C/C=C/c1ccccc1,–,-16%
C=CCNc1ncnc2ccc(Br)cc12,–,-0.674%
C=C[C@H]1CN2CC[C@@H]1C[C@@H]2[C@@H](O)c1ccnc2ccc(OC)cc12,–,-34.3%
O=C1c2ccccc2C(=O)N1Cc1ccccc1,–,3.5%
CCCCC/C=C\C\C=C/C=C/C=C/[C@@H](O)[C@@H](O)CCCC(=O)O,–,14.4% [at 0.757 µM]
COc1c2ccoc2c(OC[C@@H](O)C(C)(C)OC)c2oc(=O)ccc12,–,-16.1%
Cc1ncc(C[n+]2csc(CCO)c2C)c(N)n1,–,0.91% [at 115 µM]
COc1cc(F)c(F)c(Nc2ccc(I)cc2F)c1NS(=O)(=O)C1(C[C@H](O)CO)CC1,–,-13%
COc1ccc(-c2cc3nccn3c(Nc3ncccc3C(N)=O)n2)cc1OC,2.17 µM (active),–
Cc1ccc(NC(=O)Nc2cc(C(F)(F)F)ccc2F)cc1Nc1ccc2c(c1)NC(=O)C2=Cc1ccc[nH]1,17.2 µM (active),–
COc1cccc2c1cc([N+](=O)[O-])c1c(C(=O)O)cc3c(c12)OCO3,–,-2.84%
NC[C@@H]1O[C@H](C23CC4CC(CC(C4)C2)C3)Cc2c1ccc(O)c2O,–,-19.7%
CC(C)(C)NC(=O)[C@H]1CN(Cc2cccnc2)CCN1C[C@@H](O)C[C@@H](Cc1ccccc1)C(=O)N[C@H]1c2ccccc2C[C@H]1O,–,-25.2%
O=C1NC(=O)C(c2cnc3ccccn23)=C1c1cn2c3c(cccc13)CN(C(=O)N1CCOCC1)CC2,6.85 µM (active),–
CCN(CC)CCCCCCCCOC(=O)c1cc(OC)c(OC)c(OC)c1,–,-22.6%
CC#CCn1c(N2CCC[C@@H](N)C2)nc2c1c(=O)n(Cc1nc(C)c3ccccc3n1)c(=O)n2C,–,-8.59%
COc1cc2ncn(-c3cc(OCc4ccccc4S(C)(=O)=O)c(C#N)s3)c2cc1OC,27.3 µM (active),–
CN(C)CCCc1cc(C(=O)Nc2ccc(-c3ccncc3)cc2)ccc1O,–,10%
NC(=O)c1c[nH]c2ccccc12,–,-2.02%
c1ccc(C(NCCNC(c2ccccc2)c2ccccc2)c2ccccc2)cc1,–,-4.1%
